Data from the supplement of paper PMC13380429.
Unmarked numbers belong to inactive results.

Tested on: Vero E6 infected with SARS-CoV-2
Test: SARS-CoV-2 infection rate relative to infected DMSO; higher = more infection, active = 60 or less
Conditions: 24 h

| Compound | SARS-CoV-2 infection rate |
| --- | --- |
| CN(C)CCCSc1ccccc1NC(=O)/C=C/c1ccccc1 [cinanserin] (10 µM) | 92% |
| Clc1cccc(-n2nnnc2NCc2ccccc2Oc2ccccn2)c1Cl (10 µM) | 110% |
| O=C(O)CCCc1c[nH]c2ccccc12 [3-indolebutyric-acid] (10 µM) | 114% |
| CCN1CCCC(OC(=O)C(c2ccccc2)c2ccccc2)C1 (stereo not given) [piperidolate] (10 µM) | 106% |
| Nc1nc2c(ncn2COC(CO)CO)c(=O)[nH]1 [ganciclovir] (10 µM) | 97% |
| COc1ccc([C@@H]2CC(=O)c3c(O)cc(O)cc3O2)cc1O [hesperetin] (10 µM) | 107% |
| Fc1ccc(Cl)cc1-c1nc(Nc2ccncc2)c2nccnc2n1 (10 µM) | 101% |
| COc1cc2c(cc1OC)C(=O)C(CC1CCN(Cc3ccccc3)CC1)C2 (stereo not given) [donepezil] (10 µM) | 100% |
| C[C@]12CC[C@@H]3c4ccc(O)cc4CC[C@H]3[C@@H]1CCC2=O [estrone] (10 µM) | 108% |
| NC(CO)(CO)CO [trometamol] (10 µM) | 106% |
| O=C(/C=C/c1ccc2c(c1)OCO2)N1CCCCC1 [ilepcimide] (10 µM) | 95.5% |
| C1=N/C2=N/c3ccc(OCCN4CCCC4)c(c3)COC/C=C/COCc3cccc(c3)C(=C1)N2 [pacritinib] (0.833333 µM) | 80% |
| CCC(C)(C)C(=O)O[C@H]1C[C@@H](C)C=C2C=C[C@H](C)[C@H](CC[C@@H]3C[C@@H](O)CC(=O)O3)[C@H]21 [simvastatin] (0.833333 µM) | 26.5% (active) |
| COc1cc2ncnc(Nc3cccc(Br)c3)c2cc1OC (10 µM) | 104% |
| O=C(CCCl)NCCc1ccccc1 [fenaclon] (10 µM) | 102% |
| Cc1cccc(Oc2cnc(=O)[nH]c2)c1 [tolimidone] (10 µM) | 106% |
| O=C1OC(c2ccc(O)cc2)(c2ccc(O)cc2)c2ccccc21 [phenolphthalein] (10 µM) | 110% |
| COc1ccc(C2(CNC(=O)c3ccc(NC(=O)c4ccco4)cc3)CCOCC2)cc1 (0.833333 µM) | 93% |
| O=C(O)C1=CCCN(CCOC(c2ccc(C(F)(F)F)cc2)c2ccc(C(F)(F)F)cc2)C1 (10 µM) | 103% |
| O=c1[nH]cnc2c1cnn2[C@@H]1O[C@H](CO)[C@@H](O)[C@H]1O [allopurinol-riboside] (10 µM) | 109% |

| Compound | SARS-CoV-2 infection rate |
| --- | --- |
| Cc1cc(-c2nc(-c3ccc(OC(F)(F)F)cc3)no2)nn1Cc1ccnc(N2CCN(C3CC3)CC2)c1 (10 µM) | 98.5% |
| CCCCCCCCCCCCC/C=C/[C@@H](O)[C@@H](N)CO[P@](=O)(O)OCC[N+](C)(C)C [sphingosylphosphorylcholine] (10 µM) | 112% |
| OB1OCc2cc(Cl)ccc21 (10 µM) | 106% |
| CN(C)c1ccc(/C=C2\CCCN=C2c2cccnc2)cc1 [DMAB-anabaseine] (10 µM) | 96.5% |
| O=C(NC1(c2ccccc2)CC1)c1c(CN2CCC(N3CCCCC3)CC2)c(-c2cccc(C(F)(F)F)c2)nc2cc(Br)ccc12 (0.833333 µM) | 112% |
| Nc1cc(N2CCCCC2)nc(N)[n+]1[O-] [minoxidil] (10 µM) | 104% |
| CCN(CC)CCNC(=O)c1ccc(N)cc1 [procainamide] (10 µM) | 116% |
| C[C@@H](CN(C)C)CN1c2ccccc2Sc2ccccc21 (racemic) [alimemazine] (0.833333 µM) | 105% |
| COc1cc(O)c2c(c1)C(=O)c1cc(C)cc(O)c1C2=O [rheochrysidin] (10 µM) | 109% |
| COc1ccc2c(C(=S)N(C)CC(=O)O)cccc2c1C(F)(F)F [tolrestat] (10 µM) | 108% |
| Cc1ccc(-c2cn3c4c(sc3n2)CCCC4)cc1 [pifithrin-cyclic] (10 µM) | 106% |
| O=C(O)CCCc1ccc(N(CCCl)CCCl)cc1 [chlorambucil] (10 µM) | 94% |
| CC(=O)O[C@H]1CC[C@@]2(C)C(=CC[C@@H]3[C@@H]2CC[C@]2(C)C(=O)CC[C@@H]32)C1 [prasterone-acetate] (10 µM) | 110% |
| CN(C)C(=O)C(=O)c1cn(C)c2cc(Cl)c(C(=O)N3CCC(Cc4ccc(F)cc4)CC3)cc12 (10 µM) | 82% |
| Cc1cccc(C)c1NC(=O)CN1CCCCCC1 [pincainide] (10 µM) | 106% |
| Cc1cccc(/C=N/Nc2cc(N3CCOCC3)nc(OCCc3ccccn3)n2)c1 (10 µM) | 43.5% (active) |
| COC(=O)[C@]12CCC(C)(C)C[C@H]1[C@H]1C(=O)C=C3[C@@]4(C)C=C(C#N)C(=O)C(C)(C)[C@@H]4CC[C@@]3(C)[C@]1(C)CC2 [Bardoxolone Methyl] (10 µM) | 107% |
| O=c1oc2c(O)c(O)cc3c(=O)oc4c(O)c(O)cc1c4c23 [ellagic-acid] (10 µM) | 94% |
| CCCN(C/C=C/I)C1CCc2cccc(O)c2C1 (stereo not given) [8-hydroxy-PIPAT] (10 µM) | 106% |
| O=C(O)c1ccc(-c2c[nH]c3ncc(-c4ccccc4)cc23)cc1C1CCCC1 (10 µM) | 89.5% |
